TDP1 cell CPT: qHTS for Inhibitors of human tyrosyl-DNA phosphodiesterase 1 (TDP1): qHTS in cells in presence of CPT; Potency, µM (top dose mostly 46.2 µM), for the others: top-dose activity change, negative = growth inhibition, hits mostly inhibitors; AID 686979, 2013; chicken DT40 Tdp1-/-;hTDP1 cells + 20 nM CPT, ATP luminescence, 48 h; 12% of 420,000 active; also: potency is read from the fitted curve at half-maximal effect; nearly all actives have a fitted effect of over 55% in size
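Cell growth measured by CellTiter-Glo luminescence after a minimum 48 h, 37 C compound exposure with 20 nM CPT in Tdp1-knockout DT40 cells stably expressing hTDP1, seeded 400/well; qHTS titration format.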
IL1B secr inh: qHTS for Inhibitors of Inflammasome Signaling: IL-1-beta AlphaLISA Primary Screen; THP-1 LPS/ATP IL-1B secretion, AlphaLISA, 16 h; stronger effect = lower value; activity change, % at 57.5 µM; 4.7% of 360,000 active; AID 743279, 2014; in the data active = activity change below about -50%; inconclusive = mostly about -30% to -49%
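THP-1 cells pretreated 1 hr with compounds (up to 57.5 uM final), then stimulated with LPS (250 ng/mL final) plus ATP (1.25 mM final); secreted IL-1B measured by AlphaLISA after 16 hr, decreased signal indicating inhibition.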
HT1080 IDH1KD tx: qHTS for induction of synthetic lethality in tumor cells producing 2HG: qHTS for the HT-1080-IDH1KD cell line; HT-1080 IDH1 knockdown viability, ATP luminescence, 48 h; Potency, µM (doses to about 46.1 µM), for inactives: top-dose activity, negative = toxicity, actives largely listed as cytotoxic; 2% of 360,000 active; AID 686971, 2013;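 also: potency is read from the fitted curve at half-maximal effect; 0% = DMSO wells and -100% = cell-free medium wells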
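Viability of IDH1-knockdown HT-1080 fibrosarcoma cells was assessed by CellTiter-Glo after 48 h at 37 °C with titrated compound; concentration-effect curves were classified by fit quality and response size.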
TDP1 cell noCPT: qHTS for Inhibitors of human tyrosyl-DNA phosphodiesterase 1 (TDP1): qHTS in cells in absence of CPT; AID 686978, 2013; Potency, µM (series often up to 46.2 µM), without a hit: top-dose activity change, negative = growth inhibition, actives largely listed as inhibitors; DT40 Tdp1-/- hTDP1 cells, no CPT, ATP luminescence, 48 h; 15% of 420,000 active; also: potency is read from the fitted curve at half-maximal effect; nearly all actives have a fitted effect of over 55% in size
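Camptothecin absent (DMSO only). Human TDP1-complemented DT40 knockout cells, 400 cells/well, 37 °C for minimum 48 hr; ATP measured via CellTiter-Glo, 30 min dark incubation, luminescence.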
HT1080-NT tox: qHTS for induction of synthetic lethality in tumor cells producing 2HG: qHTS for the HT-1080-NT fibrosarcoma cell line | HT-1080-NT fibrosarcoma viability, CellTiter-Glo ATP luminescence, 48 h | Potency, µM (highest dose often 46.1 µM), inactives show at the highest dose activity, negative = less viability, actives largely listed as cytotoxic | 1.6% of 360,000 active | AID 686970, 2013;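 also: NT is the 2HG producing partner of a matched IDH1 knockdown line; potency is read from the fitted curve at half-maximal effect; 0% = DMSO-treated cells and -100% = media-only wells without cells; nearly all actives have a fitted effect of over 55% in size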
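Luminescent CellTiter-Glo readout after 48 hours of compound exposure at 37 degrees C defined viability of HT-1080-NT cells. Activity was normalized to DMSO wells and cell-free media wells; concentration-response curves were fitted and assigned curve classes.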
An asterisk follows results filed as active; ! = not active in a repeat; [ ] = another dose, or the depositor's remark. Most compounds without a hit are left out; they make up all but 19% or so of the library. Unless noted, calls follow the shape of the dose curve; as a rule, active = well fitted curve in the direction sought with a large enough effect; inconclusive = small, poorly fitted or top-dose-only effect, or another doubt; inactive = no such curve, though single readings can be large; an effect the other way counts as inactive or inconclusive. Unless noted, % is scaled to controls: 0 for no effect and ±100 for the full control effect.

Screening COC(=O)c1ccc2nc(-c3ccc(C#N)cc3)c(Cc3ccsc3)n2c1 returned TDP1 cell CPT inconclusive, IL1B secr inh -6, HT1080 IDH1KD tx -19%, TDP1 cell noCPT 23µM* and HT1080-NT tox -6%.
Cc1cc(C)c2cc(C#N)c(SCC(=O)Nc3cc(C)on3)nc2c1 was read as TDP1 cell CPT inconclusive, IL1B secr inh 13, HT1080 IDH1KD tx 28%, TDP1 cell noCPT inconclusive and HT1080-NT tox inconclusive.
`CCOc1cc2[nH]c(=S)n(Cc3ccc(C(=O)O)cc3)c(=O)c2cc1OCC` gave TDP1 cell CPT 10%, IL1B secr inh 35, HT1080 IDH1KD tx 11%, TDP1 cell noCPT -3% and HT1080-NT tox 6%.
For O=C(NCCc1c[nH]c2ccccc12)OCCCCOC(=O)NCCc1c[nH]c2ccccc12 the results were TDP1 cell CPT 18µM*, IL1B secr inh -51*, HT1080 IDH1KD tx inconclusive, TDP1 cell noCPT 23µM* and HT1080-NT tox inconclusive.
`CCCCNC(=O)c1cc(-c2ccc(OC)cc2)nc2n[nH]c(-c3cccc([N+](=O)[O-])c3)c12` gave TDP1 cell CPT 21µM* and TDP1 cell noCPT 18µM*.
For Cc1cc(C(=O)NC2CCCc3c2cnn3-c2ccc(C)c(C)c2)nc(C)n1 (centres undefined) the results were TDP1 cell CPT inconclusive, IL1B secr inh 24, HT1080 IDH1KD tx -19%, TDP1 cell noCPT 16µM* and HT1080-NT tox -1%.
Screening O=C(CSCc1ccc(F)cc1)Nc1ccccc1C(=O)N1CCOCC1 returned TDP1 cell CPT 1%, IL1B secr inh -16, HT1080 IDH1KD tx 12%, TDP1 cell noCPT -13% and HT1080-NT tox 11%.
For COc1ccc(C(=O)NCc2ccc3c(c2)CCN3C(=O)c2ccccc2)cc1 the results were TDP1 cell CPT 23µM* and TDP1 cell noCPT 23µM*.
COc1ccc(-c2csc(NC(=O)Cc3ccccc3F)n2)c(OC)c1 was read as TDP1 cell CPT inconclusive, IL1B secr inh -60*, HT1080 IDH1KD tx -22%, TDP1 cell noCPT inconclusive and HT1080-NT tox -15%.
Screening COC(=O)C(N)Cc1ccc(Cl)cc1 (centres undefined) returned TDP1 cell CPT -1%, IL1B secr inh 12, HT1080 IDH1KD tx 7%, TDP1 cell noCPT 5% and HT1080-NT tox 0%.
CC(=O)NC(c1cccc(F)c1)c1nc(-c2ccc3ccccc3c2)cs1 (centres undefined) was read as TDP1 cell CPT inconclusive, IL1B secr inh -29, HT1080 IDH1KD tx inconclusive, TDP1 cell noCPT inconclusive and HT1080-NT tox -29%.
O=C(NCCCn1ccnc1)c1nn2c(C(F)(F)F)cc(-c3ccc(Br)cc3)nc2c1Cl was read as TDP1 cell CPT 23µM*, IL1B secr inh -52*, HT1080 IDH1KD tx -3%, TDP1 cell noCPT 16µM* and HT1080-NT tox -3%.
For Cc1cccc(C(=O)Nc2cccc(NC(=O)c3ccccc3)c2)c1 the results were TDP1 cell CPT -6%, IL1B secr inh -21, HT1080 IDH1KD tx -22%, TDP1 cell noCPT inconclusive and HT1080-NT tox -20%.
COc1ccc(-c2nc3cnc(OC)nc3n(C[C@H]3CCCO3)c2=O)cc1 was read as TDP1 cell CPT 5% and TDP1 cell noCPT -6%.
For O=C(CCCCCNc1nc(=S)[nH]c2ccccc12)NCCc1ccccc1 the results were TDP1 cell CPT inconclusive, IL1B secr inh 27, HT1080 IDH1KD tx -4%, TDP1 cell noCPT inconclusive and HT1080-NT tox -4%.
`CCOC(=O)/C=C/C(=O)OCC(=O)N1CCN(C(=O)c2ccco2)CC1` gave TDP1 cell CPT 7.3µM*, IL1B secr inh 0, HT1080 IDH1KD tx -7%, TDP1 cell noCPT 15µM* and HT1080-NT tox -11%.
CCOC(=O)c1c(CSc2ccccc2)n(C)c2cc(Br)c(OCC(O)CNC(CO)(CO)CO)cc12 (centres undefined) was read as TDP1 cell CPT inconclusive, IL1B secr inh -100*, HT1080 IDH1KD tx -16%, TDP1 cell noCPT 15µM* and HT1080-NT tox -5%.
Screening Cc1ccc(S(=O)(=O)NCc2ccccc2)cc1C(=O)N(C)CC(=O)Nc1c(Cl)cccc1Cl returned TDP1 cell CPT 23µM*, IL1B secr inh -13, HT1080 IDH1KD tx -1%, TDP1 cell noCPT inconclusive and HT1080-NT tox 0%.
COc1ccc(C(=O)NCc2ccc3c(c2)CCN3C(=O)c2ccc(F)cc2)cc1 was read as TDP1 cell CPT inconclusive and TDP1 cell noCPT 21µM*.

Bioassay records (PubChem)
